According to PubChem BioAssay (NCATS):
Results filed as inconclusive are left out. Calls of active or inactive are those of the source. Calls follow the shape of the dose curve; as a rule, active = well fitted curve in the direction sought with a large enough effect; inconclusive = small, poorly fitted or top-dose-only effect, or another doubt; inactive = no such curve, though single readings can be large; an effect the other way counts as inactive or inconclusive.

How the values were obtained:
[1] = target: Rap guanine nucleotide exchange factor 3 (Homo sapiens) (UniProt O95398); assay: Confirmatory qHTS for antagonist of cAMP-regulated guanine nucleotide exchange factor 3 (EPAC1) (AID 1645880); also: nearly all actives have a fitted effect of over 55% in size; also: potency is read from the fitted curve at half-maximal effect
In short: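 Released BODIPY-GDP fluoresces less than Rap1-bound BODIPY-GDP; the signal is followed at 480/540 nm at 5-min intervals over 30 min, after 5 min at room temperature. Reactions contain 100 nM EPAC1, 250 nM RAP1B-BODIPY-GDP and 50 uM GDP; results are normalized to ATA and DMSO.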

[2] = target: Rap guanine nucleotide exchange factor 3 (Homo sapiens) (UniProt O95398); assay: Confirmatory qHTS for agonist of cAMP-regulated guanine nucleotide exchange factor 3 (EPAC1) (AID 1645881);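 also: EPAC1 catalysed release of BODIPY-GDP from Rap1B seen as fluorescence loss; 100% = effect of cAMP agonist control; nearly all actives have a fitted effect of over 75% in size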
[3] = target: Rap guanine nucleotide exchange factor 4 (Homo sapiens) (UniProt Q8WZA2); assay: Confirmatory qHTS for agonist of cAMP-regulated guanine nucleotide exchange factor 4 (EPAC2) (AID 1645884);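 also: nucleotide exchange releases bodipy-GDP from Rap1 and this lowers its fluorescence; nearly all actives have a fitted effect of over 65% in size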; also: potency is read from the fitted curve at half-maximal effect; as to activation: % is scaled to controls: 0 for no effect and ±100 for the full control effect
[4] = target: Rap guanine nucleotide exchange factor 4 (Homo sapiens) (UniProt Q8WZA2); assay: Confirmatory qHTS for antagonist of cAMP-regulated guanine nucleotide exchange factor 4 (EPAC2) (AID 1645885); also: nearly all actives have a fitted effect of over 25% in size; also: potency is read from the fitted curve at half-maximal effect

Chain of Rap guanine nucleotide exchange factor 4 (Homo sapiens) (Q8WZA2 whole entry, looked up): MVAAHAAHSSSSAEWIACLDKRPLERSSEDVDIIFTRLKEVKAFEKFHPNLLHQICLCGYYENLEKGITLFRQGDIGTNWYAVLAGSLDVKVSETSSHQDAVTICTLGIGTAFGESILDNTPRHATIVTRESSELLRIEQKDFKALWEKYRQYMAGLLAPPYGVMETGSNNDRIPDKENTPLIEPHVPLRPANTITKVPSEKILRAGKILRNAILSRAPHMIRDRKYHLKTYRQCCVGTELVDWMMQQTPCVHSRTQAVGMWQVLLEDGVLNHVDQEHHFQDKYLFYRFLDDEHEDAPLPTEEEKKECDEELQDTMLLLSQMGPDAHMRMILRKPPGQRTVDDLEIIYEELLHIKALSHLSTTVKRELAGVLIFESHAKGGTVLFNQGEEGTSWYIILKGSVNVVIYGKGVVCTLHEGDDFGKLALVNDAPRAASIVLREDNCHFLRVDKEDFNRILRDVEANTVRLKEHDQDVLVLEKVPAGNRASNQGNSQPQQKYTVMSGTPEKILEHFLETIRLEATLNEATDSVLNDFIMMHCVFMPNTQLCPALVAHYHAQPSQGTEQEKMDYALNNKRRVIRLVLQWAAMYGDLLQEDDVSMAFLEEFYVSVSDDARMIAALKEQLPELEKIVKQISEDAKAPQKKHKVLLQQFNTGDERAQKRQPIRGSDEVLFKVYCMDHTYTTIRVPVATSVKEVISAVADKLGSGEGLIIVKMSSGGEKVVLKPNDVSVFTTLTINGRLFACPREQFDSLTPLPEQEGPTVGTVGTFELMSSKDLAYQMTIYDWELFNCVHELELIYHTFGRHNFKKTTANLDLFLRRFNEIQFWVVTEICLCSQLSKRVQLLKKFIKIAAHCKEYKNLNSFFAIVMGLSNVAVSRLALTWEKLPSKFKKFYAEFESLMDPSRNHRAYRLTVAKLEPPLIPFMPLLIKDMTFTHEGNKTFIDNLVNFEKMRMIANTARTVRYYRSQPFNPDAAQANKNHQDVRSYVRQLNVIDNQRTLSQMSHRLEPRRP
Chain of Rap guanine nucleotide exchange factor 3 (Homo sapiens) (O95398 whole entry, looked up): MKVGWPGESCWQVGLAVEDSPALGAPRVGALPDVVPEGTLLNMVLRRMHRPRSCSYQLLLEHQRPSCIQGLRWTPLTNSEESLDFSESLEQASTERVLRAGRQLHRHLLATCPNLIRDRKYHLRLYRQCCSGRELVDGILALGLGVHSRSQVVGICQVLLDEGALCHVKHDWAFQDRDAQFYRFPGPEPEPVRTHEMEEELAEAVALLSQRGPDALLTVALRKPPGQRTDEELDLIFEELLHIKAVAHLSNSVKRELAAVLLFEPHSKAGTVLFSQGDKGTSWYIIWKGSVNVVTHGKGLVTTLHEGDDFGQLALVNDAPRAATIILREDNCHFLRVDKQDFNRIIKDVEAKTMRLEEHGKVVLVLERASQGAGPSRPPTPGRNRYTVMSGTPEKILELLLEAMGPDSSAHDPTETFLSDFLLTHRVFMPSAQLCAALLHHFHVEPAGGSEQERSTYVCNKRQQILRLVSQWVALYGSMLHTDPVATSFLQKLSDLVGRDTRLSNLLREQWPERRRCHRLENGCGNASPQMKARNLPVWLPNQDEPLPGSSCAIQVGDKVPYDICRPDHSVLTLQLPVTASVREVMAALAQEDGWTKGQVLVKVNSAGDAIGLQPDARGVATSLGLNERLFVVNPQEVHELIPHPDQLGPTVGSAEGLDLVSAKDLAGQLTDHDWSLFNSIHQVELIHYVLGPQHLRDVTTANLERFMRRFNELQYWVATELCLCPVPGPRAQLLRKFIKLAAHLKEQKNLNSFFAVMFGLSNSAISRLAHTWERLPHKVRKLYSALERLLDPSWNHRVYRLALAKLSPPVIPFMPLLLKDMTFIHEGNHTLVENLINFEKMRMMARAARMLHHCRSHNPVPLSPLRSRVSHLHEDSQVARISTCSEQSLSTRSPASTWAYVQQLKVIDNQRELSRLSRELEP

COc1ccc(-c2nc3cc(C)ccc3cc2CN(C(=O)c2cccs2)C2CC2)cc1OC
active: Potency [4] 49.4 µM
inactive: Potency [1] | Potency [2] | Potency [3]

Cn1cc(/C=C/c2ccc3ccccc3n2)c2ccccc21
inactive: Potency [1] | Potency [2] | Potency [3]

COc1cc2c3nnc(-c4ccccc4)c-3cn(Cc3ccc(F)cc3)c2cc1OC
inactive: Potency [1] | Potency [2] | Potency [3] | Potency [4]

COc1cccc(-c2nc3cc(SC)ccc3cc2CN(C(=O)c2sccc2C)C2CC2)c1
active: Potency [4] 31.2 µM
inactive: Potency [1] | Potency [2] | Potency [3]

Cc1cc(-c2cc(F)cc3c2OC(CNC(=O)CCn2cncn2)C3)ccc1F (stereo not given)
inactive: Potency [1] | Potency [2] | Potency [3] | Potency [4]

Cc1nc2ccccc2c(=O)n1/N=C/c1ccccc1O
active: Potency [1] 35.5 µM
inactive: Potency [2] | activation [3] 1.94% [at 17.1 µM, percent relative to cAMP agonist control] | Potency [4]

O=C(/C=C/c1ccco1)NC(=S)Nc1cccc([N+](=O)[O-])c1
active: Potency [1] 20 µM
inactive: Potency [2] | activation [3] 7.76% [at 17.1 µM, percent relative to cAMP agonist control] | Potency [4]

COc1ccc(SC[C@H](C)CN2CC[C@H](C)CCC2=O)cc1
inactive: Potency [1] | Potency [2] | Potency [3] | Potency [4]

CCc1ccccc1NC(=O)CCC(=O)N1CCN(C(C)=O)CC1
inactive: Potency [1] | Potency [2] | Potency [3] | Potency [4]

O=C1C[C@H]2C=CCc3cccc(c32)CN1Cc1ccc(Cl)cc1
inactive: Potency [1] | Potency [2] | Potency [3]
active: Potency [4] 44.1 µM

CC(c1ccc(N(C)C)cc1)c1ccnc2ccccc12 (stereo not given)
inactive: Potency [1] | Potency [2] | Potency [3] | Potency [4]

Cc1cc(NC(=O)CSc2nc(-c3ccccc3)nc3c2c(=O)n(C)c(=O)n3C)no1
inactive: Potency [1] | Potency [2] | activation [3] 0% [at 17.1 µM, percent relative to cAMP agonist control] | Potency [4]

Cn1c(O)c(N=NC(=O)c2ccccc2O)c2ccccc21
inactive: Potency [2] | Potency [3] | Potency [4]
active: Potency [1] 53.6 µM

Cc1ccc(C)c(S(=O)(=O)/N=C2\C=C(NS(=O)(=O)c3ccccc3)C(=O)c3ccccc32)c1
inactive: Potency [2] | activation [3] 3.6% [at 17.1 µM, percent relative to cAMP agonist control] | Potency [4]
active: Potency [1] 22.4 µM

COc1ccc(C(C[N+](=O)[O-])c2c(C)cc3ccccn23)c(OC)c1 (stereo not given)
inactive: Potency [1] | Potency [2] | activation [3] 7.09% [at 17.1 µM, percent relative to cAMP agonist control] | Potency [4]

O=C(Nc1ccc(Cl)cc1)N[C@@H]1CC[C@H](CCNS(=O)(=O)c2ccccc2F)O[C@@H]1CO
inactive: Potency [1] | Potency [2] | Potency [3] | Potency [4]

C/C(=N\N1C(=O)c2ccccc2NC1c1ccco1)c1ccccc1O (stereo not given)
active: Potency [1] 75.7 µM
inactive: Potency [2] | Potency [3] | Potency [4]

CCC1CCCCN1CCCNC(=O)CCC(=O)N1CC(C)Oc2ccccc21 (stereo not given)
inactive: Potency [1] | Potency [2] | Potency [3] | Potency [4]

COC(=O)c1cn(C(=O)c2ccc(OC)cc2)c2ccccc12
active: Potency [3] 31.6 µM
inactive: Potency [1] | Potency [2] | Potency [4]

CCN(CCn1cccn1)Cc1c(C(=O)N2CCCCCCC2)nc2ccc(Cl)cn12
inactive: Potency [1] | Potency [2] | Potency [3] | Potency [4]

CCCCN(Cc1ccc(C(=O)N[C@H](C(=O)O)C(C)C)cc1)C(=O)C(c1ccccc1)c1ccccc1
inactive: Potency [1] | Potency [2] | activation [3] 8.93% [at 17.1 µM, percent relative to cAMP agonist control] | Potency [4]

COc1ccccc1N1CCN(c2ccc3c(c2)S(=O)(=O)c2cccc(C(=O)NCC4CC4)c2C3=O)CC1
inactive: Potency [1] | Potency [2] | Potency [3] | Potency [4]

C(=C\c1nccc2ccccc12)/c1ccc(N2CCOCC2)cc1
inactive: Potency [1] | Potency [2] | Potency [3] | Potency [4]

CC(C)CC1C(=O)N(Cc2cn(CCC3OCCCO3)nn2)CCS(=O)(=O)N1Cc1ccc(-c2ccc(F)cc2)cc1 (stereo not given)
inactive: Potency [1] | Potency [2] | Potency [3] | Potency [4]

COC(=O)C1=NNCC12CC(=O)N(c1ccc(Br)cc1)C2=O (stereo not given)
inactive: Potency [1] | Potency [2] | Potency [3] | Potency [4]

CCCCCCc1ccc(N2C[C@H](Cc3ccccc3)[C@@H](CC(=O)Nc3ccccc3)C2=O)cc1
inactive: Potency [1] | Potency [2] | Potency [3] | Potency [4]

COc1cc(/C=N/NC(=O)c2ccccn2)ccc1OC(=O)c1ccc(Br)cc1
inactive: Potency [1] | Potency [2] | Potency [3] | Potency [4]

COc1cccc(-c2nc3cc(SC)ccc3cc2CN(C(=O)c2csc(C)n2)C2CC2)c1
inactive: Potency [1] | Potency [2] | Potency [3]
active: Potency [4] 11.1 µM

C/C(CC(=O)Nc1ccc2ccccc2c1)=N\NC(=O)c1cnccn1
inactive: Potency [1] | Potency [2] | Potency [3] | Potency [4]

CCc1ccccc1NC(=O)c1oc(=O)c2ccccc2c1-c1ccccc1
inactive: Potency [1] | Potency [2] | Potency [3] | Potency [4]

CC(=O)NC(c1ccc2ccccc2c1)c1ccc2cccnc2c1O (stereo not given)
inactive: Potency [1] | Potency [2] | Potency [3]
active: Potency [4] 10.7 µM

CCCCN(C(=O)c1cccc2c(=O)c(C)c(-c3ccccc3)oc12)c1ccccc1
inactive: Potency [1] | Potency [2] | activation [3] 8.49% [at 17.1 µM, percent relative to cAMP agonist control] | Potency [4]

O=C(C[n+]1cccc2cc(Cl)ccc21)c1ccc(Br)cc1
inactive: Potency [1] | Potency [2] | Potency [3] | Potency [4]

O=C1[C@H](Cc2ccccc2)NCCCC[C@H](c2ccco2)N1Cc1ccccc1
inactive: Potency [1] | Potency [2] | Potency [3] | Potency [4]

COc1ccccc1CNC(=O)CSc1ccc(-c2cccs2)nn1
inactive: Potency [1] | Potency [2] | Potency [3] | Potency [4]

CCC(C(=O)Nc1cc(OC)ccc1OC)n1nc(-c2ccccc2)c2c(c1=O)CCCC2 (stereo not given)
inactive: Potency [1] | Potency [2] | Potency [3] | Potency [4]

CN(Cc1cccc2ncccc12)C(=O)c1cnn(-c2nccc(-c3ccccc3F)n2)c1C1CC1
inactive: Potency [1] | Potency [2] | Potency [3]
active: Potency [4] 15.6 µM

COc1ccccc1NC(=O)Nc1nc(CC(=O)Nc2ccc(N(C)C)cc2)cs1
inactive: Potency [1] | Potency [2] | activation [3] 15.9% [at 17.1 µM, percent relative to cAMP agonist control] | Potency [4]

N#CC1=C(N)SC(N)=C(C#N)C1c1cccc(Oc2ccccc2)c1
active: Potency [1] 67.5 µM
inactive: Potency [2] | Potency [3] | Potency [4]

COc1cc(/C=N/NC(=O)c2ccccc2)ccc1O
inactive: Potency [1] | Potency [2] | Potency [3] | Potency [4]

Cn1cccc1-c1cc(C(=O)N/N=C/c2ccc(F)cc2)[nH]n1
inactive: Potency [1] | Potency [2] | activation [3] -2.5% [at 17.1 µM, percent relative to cAMP agonist control] | Potency [4]

COc1ccc2cc(-c3cn4c(n3)sc3cc(F)ccc34)c(=O)oc2c1
inactive: Potency [1] | Potency [2] | Potency [3] | Potency [4]

CCOC(=O)[C@H](CCc1ccccc1)N[C@@H](C)C(=O)N1[C@@H](C(=O)O)C[C@@H]2CCC[C@@H]21
inactive: Potency [1] | Potency [2] | Potency [3] | Potency [4]

CC1Sc2ccc(C(=O)OCc3ccccc3Cl)cc2NC1=O (stereo not given)
inactive: Potency [1] | Potency [2] | Potency [3] | Potency [4]

O=[N+]([O-])c1cc2ccccc2c(O)c1O
active: Potency [1] 31.6 µM
inactive: Potency [2] | activation [3] 8.01% [at 17.1 µM, percent relative to cAMP agonist control] | Potency [4]

COc1cccc(OC)c1NC(=O)c1ccc(-c2cc(Cl)ccc2Cl)o1
inactive: Potency [1] | Potency [2] | Potency [3] | Potency [4]

Cc1cccc(NC(=O)CC2Nc3cccc4cccc(c34)NC2=O)c1 (stereo not given)
active: Potency [1] 75.7 µM
inactive: Potency [2] | Potency [3] | Potency [4]

C[C@@H]1CN([C@@H](C)CO)S(=O)(=O)c2ccc(Br)cc2O[C@H]1CN(C)Cc1ccccc1F
inactive: Potency [1] | Potency [2] | Potency [3] | Potency [4]

Fc1ccccc1N1CCN(c2ncnc3onc(-c4ccc(Cl)cc4)c23)CC1
inactive: Potency [1] | Potency [2] | Potency [3] | Potency [4]

O=C(COC(=O)/C=C/c1cccc(C(F)(F)F)c1)NC(=O)NC1CCCC1
inactive: Potency [1] | Potency [2] | activation [3] 4.78% [at 17.1 µM, percent relative to cAMP agonist control] | Potency [4]

O=C1CC(=O)N(CCc2ccccc2)C(=O)N1CCc1ccccc1
inactive: Potency [1] | Potency [2] | Potency [3] | Potency [4]

Cc1ccc(C)c(N2CCN(C(=O)CCc3nc(-c4ccc(Cl)cc4)no3)CC2)c1
inactive: Potency [1] | Potency [2] | Potency [3] | Potency [4]

COc1ccc(CCn2c(=N)c(S(=O)(=O)c3ccc(C)cc3)cc3c(=O)n4ccccc4nc32)cc1
inactive: Potency [2] | activation [3] -30.1% [at 17.1 µM, percent relative to cAMP agonist control] | Potency [4]
active: Potency [1] 79.4 µM

COc1ccc(OC)c2c(/C=C/c3c(C)[nH]c4ccccc34)ccnc12
inactive: Potency [1] | Potency [2] | Potency [3] | Potency [4]

Cc1cc(N(C)C)cc(C)c1/C=C/c1ccnc2ccccc12
inactive: Potency [1] | Potency [2] | Potency [3]
active: Potency [4] 13.9 µM

Cc1cccc(C)c1OCC(=O)N(Cc1ccco1)Cc1ccco1
inactive: Potency [1] | Potency [2] | Potency [3] | Potency [4]

CCCCN(C(=O)CSc1n[nH]c(-c2ccc(C)cc2)n1)c1c(N)n(CCCC)c(=O)[nH]c1=O
inactive: Potency [1] | Potency [2] | Potency [3] | Potency [4]

CC(=O)c1ccc(NC(=O)CC2Nc3cccc4cccc(c34)NC2=O)cc1 (stereo not given)
inactive: Potency [2] | Potency [3] | Potency [4]
active: Potency [1] 75.7 µM

C#C[C@]1(OC(C)=O)CCC2C3CCC4=CC(=O)CC[C@@H]4C3CC[C@@]21C (stereo not given in full)
active: Potency [4] 39.3 µM
inactive: Potency [1] | Potency [2] | Potency [3]
